Screening data from PubChem BioAssay.
Most compounds without a hit are left out; they make up all but 22% or so of the library.
CYP2C9 inhib = blockers of cytochrome P450 2C9 activity – biochemical, luminescence, ADME assay, primary screen; AID 777, 2007; inhibition, % at 5 µM; hit rate 20% among 96,000; P11712; CYP2C9 Supersomes, luciferin-H conversion;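 active = blocking of liver enzyme CYP2C9 beyond about 50% at 5 µM, limit read from the data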
Target sequence (P11712 whole entry, looked up): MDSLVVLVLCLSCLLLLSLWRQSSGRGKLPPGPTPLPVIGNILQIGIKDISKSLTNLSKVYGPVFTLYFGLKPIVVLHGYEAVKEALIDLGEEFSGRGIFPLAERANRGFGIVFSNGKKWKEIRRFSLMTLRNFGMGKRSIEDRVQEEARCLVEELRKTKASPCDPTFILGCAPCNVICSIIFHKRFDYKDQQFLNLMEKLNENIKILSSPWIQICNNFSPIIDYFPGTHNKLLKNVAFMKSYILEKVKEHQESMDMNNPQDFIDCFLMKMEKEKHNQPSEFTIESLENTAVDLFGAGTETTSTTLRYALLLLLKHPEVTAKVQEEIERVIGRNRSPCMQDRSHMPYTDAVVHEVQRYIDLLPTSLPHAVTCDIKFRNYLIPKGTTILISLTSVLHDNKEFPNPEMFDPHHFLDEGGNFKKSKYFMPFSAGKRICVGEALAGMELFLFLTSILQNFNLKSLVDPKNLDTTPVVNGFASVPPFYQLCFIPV
CYP2C9 activ = human CYP2C9 activators, primary screen, biochemical, luminescence. Cytochrome P450 2C9 (Homo sapiens), P11712. recombinant CYP2C9, luciferin-H conversion; active compounds read high; factor 1 = untreated enzyme, 0 = blocked. activation factor at 5 µM. hit rate 1.4% among 96,000;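 active = activation factor of 2 or more for CYP2C9 at a 5 µM dose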;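 note: 0 = sulfaphenazole-blocked wells and 1 = vehicle-only wells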
CYP2C19 inh = blockers of cytochrome P450 2C19 activity – biochemical, luminescence, ADME assay, primary screen. CYP2C19 Supersomes, luciferin-H EGE luminescence, 30 min. inhibition, % at 5 µM. P33261. hit rate 21% among 96,000. AID 778, 2007;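 active = CYP2C19 inhibition above a set limit at 5 µM in the primary screen, cut at about 50% in these data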;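 note: plate controls were negative control wells for no effect and 2.5 mM tranylcypromine positive control for full effect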
Measles CPE = compounds protecting cells from measles virus cytopathic effect, primary screen, measles RdRp inhibitor project, single point, MLSMR library, absorbance; Measles virus-infected cells, CPE protection; protection (pct of control), % at 4 µM; hit rate 1.5% among 140,000; AID 841, 2007; in the data active = protection mostly above about 24%, no sharp cut-off; inactive = mostly below about 26%
CYP2C19 activ = human CYP2C19 activators, primary screen, biochemical, luminescence; recombinant CYP2C19, luciferin-H EGE luminescence; active compounds read high; 0 = fully inhibited enzyme, 1 = untreated enzyme; activation factor at 5 µM; 96,000 tested, under 10 active; AID 1025, 2008;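 active = activation factor of at least 2 at 5 µM in the primary screen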;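 note: 0 = wells with 2.5 mM tranylcypromine and 1 = vehicle-only wells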
* hit, by the source's call; nt = not tested or not shown.

SMILES | CYP2C9 inhib | CYP2C9 activ | CYP2C19 inh | Measles CPE | CYP2C19 activ
Cc1cc(C)n2nc(-c3cccnc3)nc2n1 | -7 | 1.1 | -4 | 5 | 1
CO/N=C(\CS(=O)(=O)Cc1ccc(OC)cc1)c1ccc(Cl)cc1 | 7 | 0.9 | 37 | 10 | 0.6
CCCn1c(N2CCN(CC(=O)c3c(C)n(C)c4ccccc34)CC2)nc2c1c(=O)[nH]c(=O)n2C | 20 | 0.8 | 22 | 12 | 0.8
Cc1ccc2nc(-c3ccccc3)cn2c1 | 48 | 0.5 | 81* | 9 | 0.2
CCOc1ccccc1C1CC(=O)NC(SCC(=O)Nc2nccs2)=C1C#N (configuration not stated) | 67* | 0.3 | 60* | 10 | 0.4
Cc1onc(-c2ccccc2Cl)c1C(=O)NCC1CCCO1 (configuration not stated) | 10 | 0.9 | 39 | 14 | 0.6
O=C(NCc1ccccc1Cl)C1CCN(C(=O)c2sccc2-n2cccc2)CC1 | 25 | 0.8 | 61* | 9 | 0.4
CCOC(=O)c1cnn(-c2ccccc2)c1-n1cccc1C(=O)C(=O)Nc1ccc(OC)cc1 | 80* | 0.2 | 30 | 17 | 0.7
Cc1ccccc1CSc1nnc(NC(=O)C2COc3ccccc3O2)s1 (configuration not stated) | 13 | 0.9 | 10 | 2 | 0.9
COc1ccc(NC(C)=O)c2nc(C)c(C)nc12 | 22 | 0.8 | -2 | 14 | 1
O=S(=O)(c1ccccc1)N(Cc1ccccc1)c1ccccn1 | 57* | 0.4 | 67* | 4 | 0.3
CCn1c(=O)n(CC)c2cc(S(=O)(=O)N3CCC(c4ccccc4)CC3)ccc21 | 68* | 0.3 | 33 | 31 | 0.7
Cc1ccc(N2CC(C(=O)Nc3cccc(F)c3)CC2=O)cc1 (configuration not stated) | 56* | 0.4 | 55* | 5 | 0.4
O=C(NCCc1ccncc1)Nc1ccccc1Cl | 82* | 0.2 | 89* | 18 | 0.1
Cc1ccc(-n2nc(C)c(C3(O)C(=O)N(C(C)C)c4ccccc43)c2N)cc1 (configuration not stated) | nt | nt | nt | 3 | nt
O=c1oc(-c2ccco2)nc2sc3c(c12)CCCC3 | nt | nt | nt | 8 | nt
Cc1ccc2c(c1)c(C)c(C)n2CC(O)Cn1nnc2ccccc21 (configuration not stated) | 64* | 0.4 | 40 | 7 | 0.6
CCOC(=O)c1sc(NC(=O)CSc2nc3c(c(-c4ccc(OC)cc4)c2C#N)CCCC3)c(C#N)c1C | 64* | 0.4 | 30 | 12 | 0.7
CCCCNC(=S)NC(=O)c1ccccc1Br | nt | nt | nt | 6 | nt
COc1ccc(C(=O)Nc2cc(OC)nc(OC)n2)cc1 | nt | nt | nt | 7 | nt
O=C1CC(c2cccs2)c2cc3c(cc2N1)OCCO3 (configuration not stated) | 71* | 0.3 | 68* | 5 | 0.3
CCCCSC1=C(C#N)C(c2ccccc2C)CC(=O)N1 (configuration not stated) | 29 | 0.7 | 42 | 8 | 0.6
COc1ccc2c(c1)C1CC(C)(NC(=O)C1C(=O)c1ccccc1)O2 (configuration not stated) | 5 | 1 | 24 | 4 | 0.8
O=C(NCc1ccc(C(F)(F)F)cc1)C1CC(c2ccccc2[N+](=O)[O-])=NO1 (configuration not stated) | -77 | 1.8 | 38 | 4 | 0.6
O=S(=O)(Nc1cccnc1)c1cccc(Cl)c1 | 15 | 0.8 | 23 | 4 | 0.8
SMILES | CYP2C9 inhib | CYP2C9 activ | CYP2C19 inh | Measles CPE | CYP2C19 activ
O=C(O)CCCCn1c(SCC(=O)Nc2ccccc2C(F)(F)F)nc2ccsc2c1=O | nt | nt | nt | 14 | nt
Cn1c2ccccc2c(=O)c2c(=O)n(C3CCCCC3)c(-c3cccs3)nc21 | 95* | 0 | 31 | 5 | 0.7
CCOC(=O)/C(=C\c1ccccc1)C(=O)c1cc(C(C)=O)c(Nc2ccccc2)s1 | 98* | 0 | 92* | 1 | 0.1
Cn1c(C(=O)OCC(=O)NCCc2ccccc2)cc2sccc21 | 69* | 0.3 | 32 | 25 | 0.7
CCC1=NN(C(=O)C(=O)Nc2ccccc2OC)C(O)(C(F)(F)F)C1 (configuration not stated) | 62* | 0.4 | 15 | 15 | 0.8
CN(c1ccc(OCC(=O)N2CCC(C(N)=O)CC2)cc1)S(=O)(=O)c1cccs1 | 5 | 1 | -3 | 6 | 1
O=C(CN1C(=O)COc2ccccc21)N(Cc1cccnc1)Cc1ccccc1F | 54* | 0.5 | 40 | 10 | 0.6
COc1ccc(Cl)cc1NC(=O)C(C)N(C)Cc1cccc(Cl)c1Cl (configuration not stated) | nt | nt | nt | 8 | nt
C=CCn1c(SCc2ccccc2)nnc1-c1cccnc1 | -4 | 1 | 36 | 21 | 0.6
CCCCOc1ncnc2c1[nH]c1ccc(F)cc12 | 29 | 0.7 | 26 | 6 | 0.7
COc1ccc(OCc2nnc(SC3CCOC3=O)n2-c2ccccc2)cc1 (configuration not stated) | 27 | 0.7 | 84* | 20 | 0.2
CCCCNC(=O)NNC(=O)c1ccc(F)cc1 | nt | nt | nt | 3 | nt
CCOC(=O)c1ccc(NC(=O)c2cn(CCC#N)nc2-c2ccc3c(c2)OCCO3)cc1 | nt | nt | nt | 13 | nt
CCCc1nc2oc3c(N4CCNCC4)ncnc3c2c2c1CCCC2 | 9 | 0.9 | 9 | nt | 0.9
CC1(c2ccccc2)NC(=O)N(CC(=O)NC(=O)NC2CCCC2)C1=O (configuration not stated) | 21 | 0.8 | 53* | 18 | 0.5
O=C(NCCO)c1ccc2[nH]c3c(c2c1)CCCC3 | 24 | 0.8 | 83* | 10 | 0.2
Oc1ccc(-c2onc(C(F)(F)F)c2-c2cscn2)c(O)c1 | -130 | 2.3* | 76* | 4 | 0.2
O=C(c1ccc(Cn2c(=O)[nH]c3ccccc3c2=O)cc1)N1CCN(c2ccc(F)cc2)CC1 | 62* | 0.4 | 88* | 8 | 0.1
Cc1cc(C(=O)COC(=O)CN=C2NS(=O)(=O)c3ccccc32)c(C)n1CCc1ccc(Cl)cc1 | nt | nt | nt | 7 | nt
CCOC(=O)C1=C(CSc2nc3c(cc2C#N)CN(C)CC3)OC(N)=C(C#N)C1c1ccc(F)cc1 (configuration not stated) | 86* | 0.1 | 92* | 7 | 0.1
Cn1cnc([N+](=O)[O-])c1Oc1ccc2ccccc2c1 | nt | nt | nt | 7 | nt
O=C(CCn1cccc1)NC1CCCc2ccccc21 (configuration not stated) | 2 | 1 | 12 | 6 | 0.9
CN(C)S(=O)(=O)c1cc(NC(=O)COC(=O)C2CSC3(C)CCC(=O)N23)ccc1Cl (configuration not stated) | nt | nt | nt | 2 | nt
COc1ccnc(NCc2cccnc2)c1C#N | 5 | 0.9 | 13 | 6 | 0.9
CCOc1cc(CNc2ccc(N3CCOCC3)cc2)cc(Br)c1OCC | nt | nt | nt | 3 | nt
COc1cccc(-n2c(CN3CCN(c4ccccc4)CC3)nc3ccc([N+](=O)[O-])cc3c2=O)c1 | nt | nt | nt | 8 | nt
COc1cccc(-n2nc(C(=O)N3CC(C)CC(C)C3)c3ccccc3c2=O)c1 (configuration not stated) | 58* | 0.4 | 47 | 20 | 0.5
COc1ccccc1NS(=O)(=O)c1cccs1 | -117 | 2.2* | 81* | 20 | 0.2
CCn1c(SCC(=O)c2ccc(O)c(O)c2)nnc1-c1ccccc1OC | -28 | 1.3 | 67* | 11 | 0.3
